What was measured:
Type in all cases: functional
Plasmodium falciparum [1] = assay: GSK_TCMDC: Inhibition of Plasmodium falciparum 3D7 in whole red blood cells, using parasite LDH activity as an index of growth. Test compounds present at 2uM
Plasmodium falciparum [2] = assay: GSK_TCMDC: Inhibition of Plasmodium falciparum Dd2 in whole red blood cells, using parasite LDH activity as an index of growth. Test compounds present at 2uM
HepG2 = assay: GSK_TCMDC: Percent inhibition of human HepG2 cell line. Test compounds present at 10uM.

Compound	Inhibition (Plasmodium falciparum [1]) [%]	Inhibition (Plasmodium falciparum [2]) [%]	Inhibition (HepG2) [%]
CC(=O)Nc1ccc(C(=O)Nc2cccc(-c3ccc(-c4nc5cc(C(F)(F)F)ccc5[nH]4)s3)c2)cn1	100	98	42
O=C(Cc1ccc(NC(=O)c2ccc(O)c(-c3ccc(Cl)c(Cl)c3)c2)cc1)NCCN1CCOCC1	94	24	10
CCN(CC)c1ccc(C=CC(=O)NCCN2CCC(N(C)C3CCCCC3C)CC2)cc1 (centres undefined)	88	18	29
O=C(NCCCCN1CCC(c2c[nH]c3ccccc23)CC1)c1sc(-c2ccc(C(F)(F)F)cc2)nc1CO	94	3	34
CC(C)Sc1nc2c(c(=O)n1CCc1ccccc1)C1(CCCCC1)Cc1ccccc1-2	92	5	8
O=C(NCCCCN1CCC(c2c[nH]c3ccccc23)CC1)c1ccc(-c2ccc(C(F)(F)F)cc2)cc1	98	22	34
COc1ccc(CNC(=O)c2cnc3cc(-c4c(C)noc4C)ccc3c2Nc2ccccc2C(C)(C)C)cc1.Cl	99	69	9
CCCCCCNc1cc(C)nc2ccc(OC)cc12.Cl	100	94	19
O=C(/C=C/c1ccc(Cl)c(Cl)c1)NCCCCCN1CCC(NC(=O)Nc2ccc(Cl)c(Cl)c2)CC1	100	1	23
CCOc1ccc(OCC(=O)Nc2nc(-c3ccc(OC)cc3)c(C)s2)cc1	99	98	0
NS(=O)(=O)CCc1cccc(Nc2nccc(-c3c(-c4cccc(NC(=O)c5c(F)cccc5F)c4)nn4ccccc34)n2)c1	98	97	84
Cl.O=S(=O)(c1ccc(OCc2ccc(Cl)cc2)cc1)c1cc2c(cc1O)CCN(C1CCC1)CC2	99	63	11
COC(=O)CCCOc1cc(Cc2cnc(N)nc2N)cc(OC)c1OC	95	0	12
O=C(CCCCCNC(=O)c1ccc(O)c(-c2ccc(Cl)c(Cl)c2)c1)NCc1cccc2ccccc12	99	15	2
CCN(CC)CCOc1cc2c(cc1Br)-c1cc(Br)c(OCCN(CC)CC)cc1C2=NO.Cl	100	98	99
N=C(N)NC(=O)Nc1cc(Br)c(Br)c(Br)c1	100	89	0
CCCCN(CCCC)C(=O)CC(O)c1cc2c(Cl)cc(Cl)cc2c2cc(C(F)(F)F)ccc12 (centres undefined)	92	68	0
CC(C)(C)c1ccc(CNC(=O)/C=C/c2ccc(-c3nc4cc(C(C)(C)C)ccc4[nH]3)cc2)cc1	100	66	35
COc1ccc(O)c(Cc2cnc3nc(N)nc(N)c3c2C)c1.O=C(O)C(F)(F)F	94	74	56
COC(=O)c1c(C#N)c(OC)cc(O)c1CSC[C@H](Nc1nc(-c2ccc([N+](=O)[O-])cc2)cs1)C(=O)NCCN1CCCCC1	85	88	5
O=c1cc(NCCC(CNCc2ccoc2)NCc2cc(Br)cc(Br)c2)[nH]c2ccccc12 (centres undefined)	92	28	0

Compound	Inhibition (Plasmodium falciparum [1]) [%]	Inhibition (Plasmodium falciparum [2]) [%]	Inhibition (HepG2) [%]
Cc1ccc(Nc2nccc(Nc3ccc4c(C)n[nH]c4c3)n2)cc1F.Cl	95	1	6
CC(=O)Oc1c(C(=O)C2CCC(C(C)(C)C)CC2)c(OC(C)=O)c2ccccc2c1OC(C)=O (centres undefined)	96	96	9
COc1ccc(NC(=O)[C@H](Cc2ccccc2)Nc2nc(NCCN3CCCC3)ncc2C)cc1.O=C(O)C(F)(F)F	89	9	26
COc1ccc(Cc2c(N)nc3nc(N)nc(N)c3c2C)cc1.Cl	94	3	64
CNC(=O)Cc1ccc(C(=O)Nc2cccc(-c3cccc(-c4nc5cc(C(F)(F)F)ccc5[nH]4)c3)c2)cc1	95	37	40
CN(C)Cc1ccc(-c2ccc3c(Nc4ccc(Oc5ccccn5)cc4)ccnc3c2)o1	100	100	18
Cc1cc2ncc(C(N)=O)c(Nc3ccc(N4CCOCC4)cc3)c2cc1S(C)(=O)=O.Cl	100	96	0
COc1cccc(-c2cc(C(F)(F)F)n3ncc(C(=O)Nc4cc(C)ccc4O)c3n2)c1	98	99	0
CCN(CC)CCCN(C(=O)c1cc2c(C)nn(-c3ccccc3)c2s1)c1nc(-c2ccc(OC)cc2)cs1.Cl	89	32	12
CCOc1ccc(C(C)NC(=O)C2COc3ccccc3O2)cc1OCC (centres undefined)	100	100	0
CCC(C)(CC)C(=O)n1ncc2c3c(N)nc(N)nc3ccc21	94	6	73
CN(C)CCCN1CCN(Cc2ccc(-c3ccc(-c4nc5ccccc5[nH]4)s3)cc2)CC1	100	100	19
O=S(=O)(Nc1ccc(CCN2CCC(N3CCCCC3)CC2)cc1)c1cccc(C(F)(F)F)c1	100	15	20
CCc1cn2c3c(cc(C(=O)N[C@@H](Cc4ccccc4)[C@H](O)CNC4CC4)cc13)N(CC)S(=O)(=O)CC2.O=CO	98	99	13
CCCCCCCCc1c(C)nc(C)c(I)c1O	91	77	5
COc1ccc(CN2CCC(CNCC(c3ccccc3)c3ccccc3)CC2)cc1.O=C(O)C(F)(F)F	100	95	84
N=C(N)Nc1nc(-c2cccc(NC(=O)Cc3ccccc3)c2)cs1	99	9	1
COc1cc(-c2cc3cc(Cl)c(Cl)cc3[nH]2)ccc1C(=O)NC1CCN(Cc2ccccc2)CC1.O=C(O)C(F)(F)F	100	100	12
NCc1ccc(CNCc2cccc(-c3ccc(-c4nc5cc(C(F)(F)F)ccc5[nH]4)cc3)c2)cc1.O=C(O)C(F)(F)F	98	90	13
CCOc1ccc(C(C)NC(=O)Cc2ccccc2F)cc1OCC (centres undefined)	96	44	15
COc1ccc2nc(-c3cc(-c4ccc(NC(C)=O)cc4)cnc3N)[nH]c2c1	93	73	55

Compound	Inhibition (Plasmodium falciparum [1]) [%]	Inhibition (Plasmodium falciparum [2]) [%]	Inhibition (HepG2) [%]
COc1ccc(NC(=O)Nc2ccc(Nc3nc(C)cc(N4CCCC4)n3)cc2)cc1	100	100	14
O=C(/C=C/c1ccc(Cl)c(Cl)c1)NCCCCCN1CCC(CCCNC(=O)Nc2ccc(C(F)(F)F)cc2)CC1	91	19	0
N#CCCn1nc(-c2ccc(Cl)cc2)c2c(c1=O)CCCC2	94	32	0
CCOc1ccc(-c2nonc2NC(=O)c2ccccc2Cl)cc1OCC	100	100	3
Fc1cccc(Cl)c1-c1nc(NCCC(c2ccccc2)c2ccccc2)no1	99	87	4
COc1ccc(-n2cc(C(=O)c3cc(Br)ccc3O)cc(C#N)c2=O)cc1Cl	99	23	29
O=C(O)C(F)(F)F.O=S(=O)(NCCN1CCCC1)c1ccc(-c2ccc(CNCc3ccsc3)cc2)cc1F	96	40	27
Cl.N#Cc1ccc(-c2ccc(C(=O)Nc3ccc4c(c3)CCN(C3CCC3)CC4)nc2)cn1	85	15	24
O=C(Nc1cccc(-c2ccc(-c3nc4cc(F)ccc4[nH]3)cc2)c1)c1csnn1	94	31	22
CCOc1cc(O)c(-c2nc(N)ncc2-c2ccc3c(c2)OCCO3)cc1CC	99	68	0
Cl.FC(F)(F)c1ccc2c(NCCc3ccccc3)ccnc2c1	87	9	14
CCOC(=O)c1ccc(N2CCCCC2)c(NC(=O)C(Cl)(Cl)Cl)c1	96	97	11
O=c1c2ccc(F)cc2sn1-c1ccc(Cl)cc1	98	11	8
CC(Cc1ccc(OCc2ccccc2)cc1)Nc1nc(O)c2ccccc2n1.Cl (centres undefined)	98	96	2
Cc1cccc2nc(-c3ccc(-c4ccc(CNCc5ccc(S(C)(=O)=O)cc5)cc4)cc3)[nH]c12.O=C(O)C(F)(F)F	93	38	19
CC(C)C(=O)NC(Nc1ccc([N+](=O)[O-])cc1)C(Cl)(Cl)Cl (centres undefined)	97	84	7
COc1ccc2nccc(N3CCC(SCCNCc4ccc5c(n4)NC(=O)CO5)C3)c2n1.Cl (centres undefined)	100	9	30
Cc1ccc(-c2cnc(N)c3cc(-c4ccnc(N)n4)ccc23)cc1	99	94	41
CC(C)n1c(CC2CCN(CC3CCN(C(=O)/C=C/c4ccc(Cl)c(Cl)c4)CC3)CC2)nc2ccccc21	100	23	19
CCCNCc1ccc(-c2ccc(CN(CCOC)C(=O)CCc3ccc(OC)cc3)cc2)nc1.O=C(O)C(F)(F)F	98	29	11
COc1cc(COc2c(C)nc(N)nc2N)cc(OC)c1OC.Cl	100	0	7

From ChEMBL document CHEMBL1157539, “Thousands of chemical starting points for antimalarial lead identification” (Nature, 2010)
